Experimental data from PubChem BioAssay (NCI).
The panel holds about 83,000 compounds, 20% with a hit somewhere; the sample as a whole holds those more often.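 A percent growth of 40 corresponds to 60% growth inhibition; 0 means no net growth; -100 means all cells died. Active threshold: below 10.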 Values without a mark were called inactive. Calls of active or inactive are those of the source.

Tested on: MOLT-4 leukemia
Test: NCI-60 one-dose screen, 48 h (100 = growth as untreated, 0 = no growth, -100 = all killed)
Details: 10 µM unless noted

Q: With `CC(C)(C)c1cc(-c2nc3ccc(N4CCN(CCO)CC4)cc3[nH]2)cc(C(C)(C)C)c1O` as the compound, how does the growth read?
A: Its growth is 32.9%.

Q: With `Clc1ccc(/C=C/c2nc(N3CCOCC3)c3nc(Cl)c(Cl)cc3n2)cc1` as the compound, how does the growth read?
A: The growth was 88%.

Q: `CCOC(=O)/C=C\C(=O)NC(N)=O` was tested. Which growth did it give?
A: Its growth is 86.5%.

Q: How did the growth turn out when `CCC#CC[C@H]1C/C=C2/C(=O)C=C[C@@H]2C/C=C\CCCC(=O)O1` was run?
A: Its growth is 7.42% (active).

Q: With `O=C(Cc1c(F)cccc1Cl)Nc1ccc(S(=O)(=O)Nc2ncccn2)cc1` as the compound, how does the growth read?
A: Its growth is 103%.

Q: With `C=CCc1cc(Cl)cc2c(OC(C)=O)c(C(C)=O)c(-c3ccccc3)nc12` as the compound, how does the growth read?
A: Its growth is 101%.

Q: For `Cc1c(C(=O)NCc2ccccc2)[n+](=O)c2cc(F)ccc2n1[O-]`, which growth is on record?
A: Its growth is 130%.

Q: For `C=CCOc1cccc(/C=C/C(=O)c2sc(Nc3cccnc3)nc2C)c1`, which growth is on record?
A: Its growth is 76.3%.

Q: Which growth does the source give for `COc1ccc(C(=O)c2cc(OC)c(OC)c(OC)c2)cc1/C=C/C(=O)c1ccc2c(c1)OCO2` here?
A: The growth was 2.27% (active).

Q: With `CCN(CC)S(=O)(=O)c1ccc2[nH]c(=O)cc(C(=O)Nc3ccc(OC)cc3OC)c2c1` as the compound, how does the growth read?
A: The growth was 99.7%.

Q: For `O=C(Nc1cc(C(F)(F)F)cc(C(F)(F)F)c1)Nc1ccc(OCc2nnc(-c3ccc(Cl)cc3)o2)c(F)c1`, which growth is on record?
A: Its growth is 18%.

Q: With `O=C1CCCCN1CCCCC#Cc1ccccc1C#Cc1ccccn1` as the compound, how does the growth read?
A: Its growth is 94.9%.

Q: With `COc1ccc2c(c1)C=CC(C#N)N2C(=O)c1ccccc1` (stereo not given) as the compound, how does the growth read?
A: Its growth is 11.9%.

Q: For `CC1(C)OC2COC3(C(=O)O)OC(C)(C)OC3C2O1` (stereo not given), which growth is on record?
A: The growth was 104%.

Q: `COc1cc(C2C=C(C)N=C3SC(C)=NN32)cc(OC)c1OC` (stereo not given) was tested. Which growth did it give?
A: The growth was 92.8%.
